Assay results as given in PubChem BioAssay AID1445 (SRMLSC, 2008).
Screen size: about 220,000 compounds; about 910 (0.41%) were called active.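 How the source made its calls: active means primary inhibition above the hit cutoff, then over 50% inhibition at one or more dose response concentrations (cut at about 23% in these data, passing the limit was not always enough); inconclusive means conflicting primary data, or primary hits not chosen for dose response; inactive means low primary inhibition, or under 50% at every dose.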 Shown is part of a subset that was picked to be rich in actives. Measured potencies and affinities stand elsewhere.

Biological target: Aminopeptidase N (Plasmodium falciparum (isolate 3D7)) (UniProt O96935)
Experiment: malaria alanyl aminopeptidase activity blockers – biochemical, fluorogenic H-Leu-NHMec substrate, 1536-well (AID 1445);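 further: plate controls were DMSO full reaction for no effect and no enzyme background for full effect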
Details: recombinant M1AAP, H-Leu-NHMec fluorogenic kinetic assay; at 30 µM, stronger effect = higher value unless noted

Aminopeptidase N (Plasmodium falciparum (isolate 3D7)), sequence (O96935 whole entry, looked up): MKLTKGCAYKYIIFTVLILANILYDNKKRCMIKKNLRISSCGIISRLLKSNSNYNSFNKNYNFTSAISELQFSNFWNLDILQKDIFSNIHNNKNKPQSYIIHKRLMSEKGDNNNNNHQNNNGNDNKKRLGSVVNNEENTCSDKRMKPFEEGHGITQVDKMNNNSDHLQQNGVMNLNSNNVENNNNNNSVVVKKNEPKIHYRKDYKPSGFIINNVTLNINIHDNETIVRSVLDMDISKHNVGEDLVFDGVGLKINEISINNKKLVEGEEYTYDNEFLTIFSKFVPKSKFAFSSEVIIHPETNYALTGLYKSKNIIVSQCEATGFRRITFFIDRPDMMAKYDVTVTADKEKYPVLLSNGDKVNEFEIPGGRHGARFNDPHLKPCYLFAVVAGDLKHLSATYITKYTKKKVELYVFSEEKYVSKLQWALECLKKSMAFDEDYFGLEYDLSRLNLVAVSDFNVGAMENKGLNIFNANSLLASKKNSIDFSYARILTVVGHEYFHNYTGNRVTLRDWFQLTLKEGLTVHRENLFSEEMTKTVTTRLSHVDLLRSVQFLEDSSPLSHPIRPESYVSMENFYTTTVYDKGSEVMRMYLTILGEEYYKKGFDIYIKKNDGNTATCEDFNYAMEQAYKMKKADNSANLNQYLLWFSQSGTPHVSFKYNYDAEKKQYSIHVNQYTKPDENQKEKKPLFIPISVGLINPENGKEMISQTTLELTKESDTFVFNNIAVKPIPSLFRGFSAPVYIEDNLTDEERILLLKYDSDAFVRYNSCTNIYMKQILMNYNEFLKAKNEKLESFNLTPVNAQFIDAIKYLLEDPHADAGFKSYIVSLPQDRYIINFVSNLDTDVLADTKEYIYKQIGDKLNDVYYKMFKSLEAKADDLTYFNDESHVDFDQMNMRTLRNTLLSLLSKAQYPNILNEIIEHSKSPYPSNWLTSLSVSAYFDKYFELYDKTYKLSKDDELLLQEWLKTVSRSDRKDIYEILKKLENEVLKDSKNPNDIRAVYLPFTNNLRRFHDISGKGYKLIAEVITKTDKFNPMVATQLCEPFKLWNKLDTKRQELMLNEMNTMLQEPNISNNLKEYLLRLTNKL

inhibition, inactive:
COc1ccc(OC)c(C2CC(c3c(-c4ccccc4)c4cc(Cl)ccc4[nH]c3=O)=NN2S(C)(=O)=O)c1 (configuration not stated) 6.89%
Cc1cc(Cl)ccc1OCCCC(=O)NN 2.87%
Cc1ccc(-c2nc3ncccc3o2)cc1NC(=S)NC(=O)c1ccco1 4.38%
CC1=CC2=NC(=O)/C(=C/c3coc4ccc(Cl)cc4c3=O)C(=N)N2O1 7.94%
O=C(NCc1ccccc1)C1CCCN(S(=O)(=O)c2cccc3nonc23)C1 (configuration not stated) 34.1%
Cc1ccc(C(=O)Cn2nnc3ccccc32)cc1C 5.82%
CCOC(=O)c1cc(-c2csc(-c3cccc(Cl)c3)n2)on1 -3.06%
COc1ccc(-n2c(Cc3cccn3C)nnc2SCC(=O)Nc2ccc(F)cc2)cc1 12%
C=CCNC(=S)Nc1ccc(C(N)=O)cc1 4.91%
COCCNc1oc(-c2ccccc2Cl)nc1C#N 10.4%
COC(=O)c1cc(=O)n(Cc2ccc3c(c2)OCO3)c(=Nc2ccc(F)cc2)s1 15.5%
CC1(NC(=S)NCCO)CCS(=O)(=O)C1 (configuration not stated) 6.94%
Cc1coc2cc3oc(=O)c(Cc4ccccc4)c(C)c3cc12 16.1%
C=C(C)COc1ccc2c(C)c(CC(=O)OC)c(=O)oc2c1C 13.3%
COC(=O)c1ccccc1NC(=O)Cn1c(-c2nonc2N)nc2ccccc21 0.73%
CCNc1nc(SC(C)C(=O)Nc2ccccc2)nc(N(C)C)n1 (configuration not stated) 0.28%
Cc1cc[n+](-c2nc3ccccc3nc2C(=C=[N-])C#N)cc1 4.51%
CC(C)c1nc(CNC(=O)CCc2nnc(-c3ccsc3)o2)cs1 -9.81%
O=C1C(C=Nc2ccccc2O)=C(O)c2ccccc21 20.6%
CCCc1ccc(OCc2ccc(C(=O)O)o2)c(OC)c1 1.24%
O=C(CN1CCC(NC(=O)c2ccc(F)cc2)CC1)NCc1ccccc1F 31.9%
CC[C@@H]1CC=C[C@H]2[C@H]1C(=O)N(Cc1ccccc1)[C@H]2c1ccc(OC)c(Cl)c1 4.5%
COCCn1c(-c2ccco2)nc2nc3ccccc3nc21 22.9%
Cc1ccn2c(Nc3ccc4c(c3)OCO4)c(-c3ccccn3)nc2c1 12.3%
CCCOC(=O)c1ccc(Cl)c(NC(=O)c2cccnc2)c1 8.87%
O=C(CSc1nc2c(sc3ccccc32)c(=O)n1CCCN1CCOCC1)NCC1CCCO1 (configuration not stated) 1.22%
CN(C)c1ccc(/C=N/NC(=O)CCCO)cc1 16.7%
O=C(Cn1nc(Cl)nc1Cl)Nc1ccccc1 0.91%
O=C(c1ccccc1)N1CCC(O)(c2ccc3c(c2)OCO3)CC1 -2.13%
COc1ccc2cc(C(=O)C3CCCN(C(=O)CSc4nnc(C)o4)C3)ccc2c1 (configuration not stated) 12.3%
CCOc1ccccc1OCC(=O)Nc1nnc(C)s1 0.54%
COc1cc(/C=C2/NC(=O)N(Cc3ccccc3F)C2=O)cc(OC)c1O 11%
O=C(N/N=C/c1cc(Cl)ccc1O)c1ccc(Br)cc1 22.2%
O=C(Nc1ccc2ncccc2c1)c1ccccc1Cl 16.8%
CC(=O)c1cccc(NC(=O)N2CCCC2C(=O)Nc2cccc(C)c2)c1 (configuration not stated) 1.86%
CCCCCCn1c(N2CCC(C(N)=O)CC2)nc2c1c(=O)[nH]c(=O)n2C -0.78%
CSc1ncc(Cl)c(C(=O)Nc2ccc(NC(C)=O)cc2)n1 1.65%
CCCCN(CC)C(=O)c1cc2cc3ccc(OC)cc3nc2o1 13.7%
COc1ccc(C)cc1NC(=O)c1cc2ccccc2o1 -2.39%
Cc1ccc(NS(=O)(=O)c2ccc(NS(=O)(=O)c3cccs3)cc2)cc1 -3.61%
CC(=O)N1CCN(c2ccc(Oc3nnnn3-c3ccccc3)cc2)CC1 2.19%
O=C(CCc1ccc(S(=O)(=O)NCc2ccccc2)cc1)NCc1cccnc1 6.09%
Cc1cc(NC(=O)CSCC(=O)N(c2ccc(F)cc2)C(C(=O)NC2CCCCC2)c2ccc(O)c(O)c2)no1 (configuration not stated) 8.19%
O=C(CSc1nc2ccsc2c(=O)n1Cc1ccccc1)NCc1ccco1 -0.89%
COc1ccc(CNC(=O)c2ccccc2SC)cc1 -2.23%
Cc1[nH]nc2c1C(c1ccc(-c3ccc(Cl)cc3)o1)C(C#N)=C(N)O2 (configuration not stated) -0.1%
CCCn1c2ccccc2c2nnc(SCC(=O)Nc3cc(C)on3)nc21 10.3%
COc1ccc(/C=N/N2C(=O)CSC2=S)cc1 10.4%
COc1ccccc1-c1nn2c(C(F)(F)F)nnc2s1 4.63%
CCCC1=NN2C(=N)/C(=C\c3ccc(SCc4ccco4)o3)C(=O)N=C2S1 20.4%
CCOc1ccc(NS(=O)(=O)c2ccc3[nH]c(=O)c(=O)[nH]c3c2)cc1 10.4%
O=C(N=Nc1c(O)[nH]c2ccccc12)c1cccc(S(=O)(=O)Nc2ccccc2Cl)c1 13.3%
O=S(=O)(Nc1nc2ccccc2nc1Nc1ccc2c(c1)OCO2)c1ccccc1 33.5%
CCN(CC)Cc1ccc(NC(=O)c2sc3cc(Cl)ccc3c2Cl)cc1 5.72%
O=C(CSc1ncn[nH]1)NN(c1ccccc1)c1ccccc1 0.8%
CCc1nnc(NC(=O)CSc2nnc(CNc3cccc(C)c3)n2-c2ccccc2)s1 0.64%
Cc1cccc(NC(=O)N(Cc2cc3cc(C)cc(C)c3[nH]c2=O)CC2COCCO2)c1 (configuration not stated) 2.91%
